# Results as given in publication PMC7862700, “An all-to-all approach to the identification of sequence-specific readers for epigenetic DNA modifications on cytosine”.
# How the values were obtained:
# Assay in all cases: DAPPL (digital affinity profiling via proximity ligation, sequencing); 10 mM Tris-HCl pH 7.5, 50 mM NaCl, 1 mM DTT, 4% glycerol, room temperature, 30 min; GST-TFs on glutathione beads, 16-mer random dsDNA library, 0.1% formaldehyde crosslink after washing; high values mean tight binding
# [1] = biological target: T1, FEV (Homo sapiens, UniProt Q99581 1-238); details: protein: recombinant; tags: N-terminal GST; dsDNA, one strand shown
# T1 sequence: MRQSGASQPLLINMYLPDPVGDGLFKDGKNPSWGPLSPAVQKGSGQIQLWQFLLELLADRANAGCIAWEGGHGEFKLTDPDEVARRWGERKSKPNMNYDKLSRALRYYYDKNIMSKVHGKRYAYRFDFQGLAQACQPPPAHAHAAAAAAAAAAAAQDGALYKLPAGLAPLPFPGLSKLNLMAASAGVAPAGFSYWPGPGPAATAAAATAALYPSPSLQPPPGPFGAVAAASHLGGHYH
# In short: (§1)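 Binding signal is each hexamer's read frequency for a factor divided by its frequency in the tag-only sample. The factors were GST-fused human transcription factors from yeast, captured on glutathione beads, DNA-barcoded and pooled with that sample. Pools were incubated with 200 nmole of a random double-stranded 16-mer DNA library in Tris/NaCl/DTT/glycerol buffer at room temperature for 30 min, then washed, crosslinked with 0.1% formaldehyde, proximity-ligated with BsaI/T4 ligase (1 h, 37 °C), PCR-amplified and sequenced on an Illumina NextSeq500.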
# [2] = biological target: ETV5 (Homo sapiens, UniProt P41161 1-510); details: protein: recombinant; tags: N-terminal GST; dsDNA, one strand shown
# ETV5, sequence (P41161 whole entry): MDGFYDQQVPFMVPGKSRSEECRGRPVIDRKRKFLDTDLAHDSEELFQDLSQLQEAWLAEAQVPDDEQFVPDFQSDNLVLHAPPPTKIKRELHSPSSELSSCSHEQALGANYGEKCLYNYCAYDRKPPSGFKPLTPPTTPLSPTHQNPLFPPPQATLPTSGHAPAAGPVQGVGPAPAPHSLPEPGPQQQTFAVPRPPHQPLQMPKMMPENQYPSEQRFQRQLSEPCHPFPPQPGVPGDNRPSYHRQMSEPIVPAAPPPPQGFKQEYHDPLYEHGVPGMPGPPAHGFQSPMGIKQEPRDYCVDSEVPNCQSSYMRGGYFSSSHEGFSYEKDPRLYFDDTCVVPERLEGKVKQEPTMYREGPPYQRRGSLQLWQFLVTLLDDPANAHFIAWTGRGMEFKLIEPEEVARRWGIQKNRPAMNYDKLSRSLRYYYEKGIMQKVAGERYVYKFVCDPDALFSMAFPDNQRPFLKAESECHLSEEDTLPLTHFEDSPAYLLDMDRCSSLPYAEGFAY
# In short: as §1
# [3] = biological target: HSF1 (Homo sapiens, UniProt Q00613 1-529); details: protein: recombinant; tags: N-terminal GST; chain copies: 3; dsDNA, one strand shown
# HSF1, sequence (Q00613 whole entry): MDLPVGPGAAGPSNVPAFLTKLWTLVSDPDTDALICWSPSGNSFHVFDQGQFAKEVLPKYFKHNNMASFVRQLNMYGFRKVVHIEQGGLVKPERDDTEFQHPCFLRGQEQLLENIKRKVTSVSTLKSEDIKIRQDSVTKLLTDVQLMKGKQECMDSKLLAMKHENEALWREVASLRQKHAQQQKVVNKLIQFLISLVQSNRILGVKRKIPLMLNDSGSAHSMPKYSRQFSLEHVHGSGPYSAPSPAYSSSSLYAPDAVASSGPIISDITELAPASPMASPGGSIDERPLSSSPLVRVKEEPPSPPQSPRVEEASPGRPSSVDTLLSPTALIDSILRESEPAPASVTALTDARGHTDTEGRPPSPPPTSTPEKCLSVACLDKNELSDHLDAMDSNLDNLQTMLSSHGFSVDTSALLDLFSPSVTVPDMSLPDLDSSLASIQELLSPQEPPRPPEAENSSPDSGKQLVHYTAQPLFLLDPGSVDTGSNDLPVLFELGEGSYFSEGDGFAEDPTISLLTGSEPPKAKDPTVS
# In short: as §1
# [4] = biological target: T2, SPIC (Homo sapiens, UniProt Q8N5J4 1-248); details: protein: recombinant; tags: N-terminal GST; dsDNA, one strand shown
# T2 sequence: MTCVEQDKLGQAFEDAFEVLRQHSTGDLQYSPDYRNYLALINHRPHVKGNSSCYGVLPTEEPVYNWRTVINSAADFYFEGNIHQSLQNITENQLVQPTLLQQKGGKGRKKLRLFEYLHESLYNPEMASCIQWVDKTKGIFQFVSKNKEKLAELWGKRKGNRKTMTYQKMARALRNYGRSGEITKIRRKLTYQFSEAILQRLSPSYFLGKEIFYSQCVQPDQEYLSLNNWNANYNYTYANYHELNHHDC
# In short: as §1
# [5] = biological target: ELF4 (Homo sapiens, UniProt Q99607 1-663); details: protein: recombinant; tags: N-terminal GST; dsDNA, one strand shown
# ELF4, sequence (Q99607 whole entry): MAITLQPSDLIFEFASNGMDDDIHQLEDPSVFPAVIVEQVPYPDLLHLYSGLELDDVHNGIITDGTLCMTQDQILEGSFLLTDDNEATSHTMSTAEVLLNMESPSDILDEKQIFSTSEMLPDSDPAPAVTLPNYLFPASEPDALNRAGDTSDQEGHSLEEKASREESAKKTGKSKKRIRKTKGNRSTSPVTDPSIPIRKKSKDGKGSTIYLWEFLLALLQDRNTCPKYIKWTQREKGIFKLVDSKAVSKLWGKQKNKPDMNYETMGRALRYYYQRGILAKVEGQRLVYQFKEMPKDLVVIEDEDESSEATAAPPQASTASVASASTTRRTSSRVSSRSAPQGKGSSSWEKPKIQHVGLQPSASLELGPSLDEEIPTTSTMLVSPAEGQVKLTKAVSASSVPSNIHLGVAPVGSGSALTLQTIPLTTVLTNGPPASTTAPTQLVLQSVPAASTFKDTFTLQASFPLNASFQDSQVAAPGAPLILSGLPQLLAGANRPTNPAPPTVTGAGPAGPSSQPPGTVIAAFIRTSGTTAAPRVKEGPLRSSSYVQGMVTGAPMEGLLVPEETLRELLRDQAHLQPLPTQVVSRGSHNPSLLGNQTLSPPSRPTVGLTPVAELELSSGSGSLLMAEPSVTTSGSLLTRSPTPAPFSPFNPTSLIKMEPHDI
# In short: as §1
# [6] = biological target: T3, ELK4 (Homo sapiens, UniProt P28324-2 1-405); details: protein: recombinant; tags: N-terminal GST; dsDNA, one strand shown
# T3 sequence: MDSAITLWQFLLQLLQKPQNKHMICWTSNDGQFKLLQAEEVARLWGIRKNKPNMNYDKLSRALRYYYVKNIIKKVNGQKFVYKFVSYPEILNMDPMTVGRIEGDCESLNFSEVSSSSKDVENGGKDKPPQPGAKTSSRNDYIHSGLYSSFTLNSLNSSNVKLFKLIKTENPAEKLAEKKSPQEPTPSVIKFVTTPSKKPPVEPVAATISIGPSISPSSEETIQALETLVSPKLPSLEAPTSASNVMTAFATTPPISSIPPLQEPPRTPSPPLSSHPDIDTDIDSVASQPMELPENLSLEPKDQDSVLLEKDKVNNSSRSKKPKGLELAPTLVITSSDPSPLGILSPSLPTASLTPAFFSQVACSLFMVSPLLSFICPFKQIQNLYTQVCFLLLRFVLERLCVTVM
# In short: as §1
# [7] = biological target: T4, ETV2 (Homo sapiens, UniProt O00321 1-342); details: protein: recombinant; tags: N-terminal GST; dsDNA, one strand shown
# T4 sequence: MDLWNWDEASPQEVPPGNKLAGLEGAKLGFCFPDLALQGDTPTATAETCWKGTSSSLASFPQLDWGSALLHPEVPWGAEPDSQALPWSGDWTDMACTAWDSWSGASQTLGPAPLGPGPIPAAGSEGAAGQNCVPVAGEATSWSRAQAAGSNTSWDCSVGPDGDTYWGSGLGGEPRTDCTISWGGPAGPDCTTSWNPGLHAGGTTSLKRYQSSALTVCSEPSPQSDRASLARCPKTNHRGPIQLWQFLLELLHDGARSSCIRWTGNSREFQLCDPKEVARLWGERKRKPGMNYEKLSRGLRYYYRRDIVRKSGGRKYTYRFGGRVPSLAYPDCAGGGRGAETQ
# In short: as §1
# [8] = biological target: T5, ELF3 (Homo sapiens, UniProt P78545 1-371); details: protein: recombinant; tags: N-terminal GST; dsDNA, one strand shown
# T5 sequence: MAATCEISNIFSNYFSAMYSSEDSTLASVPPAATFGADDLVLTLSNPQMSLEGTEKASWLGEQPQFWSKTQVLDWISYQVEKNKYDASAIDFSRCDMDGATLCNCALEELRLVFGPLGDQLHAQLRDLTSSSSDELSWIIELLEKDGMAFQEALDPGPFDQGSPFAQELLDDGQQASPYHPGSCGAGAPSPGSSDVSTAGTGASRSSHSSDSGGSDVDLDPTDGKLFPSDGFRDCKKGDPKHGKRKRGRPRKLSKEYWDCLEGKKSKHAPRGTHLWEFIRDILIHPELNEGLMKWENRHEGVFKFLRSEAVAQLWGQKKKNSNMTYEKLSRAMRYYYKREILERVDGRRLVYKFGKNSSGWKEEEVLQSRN
# In short: as §1
# [9] = biological target: CRX (Homo sapiens, UniProt O43186 1-299); details: protein: recombinant; tags: N-terminal GST; dsDNA, one strand shown
# CRX, sequence (O43186 whole entry): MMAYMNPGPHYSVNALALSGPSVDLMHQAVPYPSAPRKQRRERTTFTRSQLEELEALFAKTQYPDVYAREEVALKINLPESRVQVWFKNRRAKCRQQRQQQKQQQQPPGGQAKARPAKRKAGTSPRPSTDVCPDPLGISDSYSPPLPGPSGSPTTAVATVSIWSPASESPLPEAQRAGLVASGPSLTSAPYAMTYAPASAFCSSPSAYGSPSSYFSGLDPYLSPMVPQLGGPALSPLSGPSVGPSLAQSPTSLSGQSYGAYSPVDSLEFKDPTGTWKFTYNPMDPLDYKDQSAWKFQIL
# In short: as §1
# [10] = biological target: ETV1 (Homo sapiens, UniProt P50549 1-477); details: protein: recombinant; tags: N-terminal GST; dsDNA, one strand shown
# ETV1, sequence (P50549 whole entry): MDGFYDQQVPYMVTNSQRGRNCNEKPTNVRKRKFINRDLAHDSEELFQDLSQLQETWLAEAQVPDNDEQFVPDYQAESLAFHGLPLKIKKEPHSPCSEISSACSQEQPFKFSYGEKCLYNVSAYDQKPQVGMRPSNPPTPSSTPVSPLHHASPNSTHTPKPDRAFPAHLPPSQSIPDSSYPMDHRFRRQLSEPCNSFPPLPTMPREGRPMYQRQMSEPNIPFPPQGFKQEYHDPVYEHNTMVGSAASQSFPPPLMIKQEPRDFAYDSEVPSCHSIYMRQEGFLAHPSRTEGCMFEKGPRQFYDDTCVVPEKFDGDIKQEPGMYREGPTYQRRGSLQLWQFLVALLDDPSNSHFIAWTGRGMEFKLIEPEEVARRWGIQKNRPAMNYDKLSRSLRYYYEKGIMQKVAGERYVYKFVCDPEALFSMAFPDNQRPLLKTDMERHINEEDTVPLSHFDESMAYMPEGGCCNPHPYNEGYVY
# In short: as §1
# [11] = biological target: T6, ERF (Homo sapiens, UniProt P50548 1-548); details: protein: recombinant; tags: N-terminal GST; dsDNA, one strand shown
# T6 sequence: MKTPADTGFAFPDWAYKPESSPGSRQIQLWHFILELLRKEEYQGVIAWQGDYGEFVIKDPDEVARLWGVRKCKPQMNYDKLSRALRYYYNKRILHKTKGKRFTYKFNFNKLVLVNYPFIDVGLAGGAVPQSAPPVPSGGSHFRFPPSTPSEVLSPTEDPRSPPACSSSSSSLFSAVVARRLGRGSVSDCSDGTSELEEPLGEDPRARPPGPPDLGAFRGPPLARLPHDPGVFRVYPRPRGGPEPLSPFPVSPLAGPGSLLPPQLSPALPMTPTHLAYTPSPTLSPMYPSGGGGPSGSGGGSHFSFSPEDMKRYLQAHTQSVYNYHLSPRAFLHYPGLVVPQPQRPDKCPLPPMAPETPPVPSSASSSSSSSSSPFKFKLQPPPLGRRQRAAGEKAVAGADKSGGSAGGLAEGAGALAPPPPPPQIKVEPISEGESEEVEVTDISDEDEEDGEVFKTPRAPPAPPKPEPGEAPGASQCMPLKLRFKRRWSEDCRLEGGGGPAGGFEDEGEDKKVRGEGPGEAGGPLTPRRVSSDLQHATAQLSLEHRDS
# In short: as §1
# [12] = biological target: T7, ETV3L (Homo sapiens, UniProt Q6ZN32 1-361); details: protein: recombinant; tags: N-terminal GST; dsDNA, one strand shown
# T7 sequence: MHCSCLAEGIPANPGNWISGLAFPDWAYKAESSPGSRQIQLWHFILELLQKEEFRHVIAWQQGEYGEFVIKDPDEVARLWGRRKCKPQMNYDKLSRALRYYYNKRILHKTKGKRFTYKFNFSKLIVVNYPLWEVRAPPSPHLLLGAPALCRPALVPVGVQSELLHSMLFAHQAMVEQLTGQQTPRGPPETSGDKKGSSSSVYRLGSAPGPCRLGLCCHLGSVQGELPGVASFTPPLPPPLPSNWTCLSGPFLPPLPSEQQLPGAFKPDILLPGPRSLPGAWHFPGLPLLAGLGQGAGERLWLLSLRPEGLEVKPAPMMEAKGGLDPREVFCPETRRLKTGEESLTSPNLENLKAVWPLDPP
# In short: as §1
# [13] = biological target: T8, ETS2 (Homo sapiens, UniProt P15036 1-469); details: protein: recombinant; tags: N-terminal GST; dsDNA, one strand shown
# T8 sequence: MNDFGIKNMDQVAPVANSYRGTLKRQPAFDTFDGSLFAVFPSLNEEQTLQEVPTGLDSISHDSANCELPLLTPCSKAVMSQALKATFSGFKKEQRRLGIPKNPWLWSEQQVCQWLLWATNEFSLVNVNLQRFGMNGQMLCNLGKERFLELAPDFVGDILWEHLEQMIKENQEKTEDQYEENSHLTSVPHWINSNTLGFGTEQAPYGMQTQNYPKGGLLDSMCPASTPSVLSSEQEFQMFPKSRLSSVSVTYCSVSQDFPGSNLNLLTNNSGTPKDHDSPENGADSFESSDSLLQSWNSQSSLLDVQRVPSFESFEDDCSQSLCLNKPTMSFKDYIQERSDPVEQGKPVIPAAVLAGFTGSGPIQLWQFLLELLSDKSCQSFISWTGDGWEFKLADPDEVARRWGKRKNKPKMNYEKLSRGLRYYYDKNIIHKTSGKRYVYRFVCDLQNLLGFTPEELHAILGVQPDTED
# In short: as §1
# [14] = biological target: T9, SPDEF (Homo sapiens, UniProt O95238 1-335); details: protein: recombinant; tags: N-terminal GST; dsDNA, one strand shown
# T9 sequence: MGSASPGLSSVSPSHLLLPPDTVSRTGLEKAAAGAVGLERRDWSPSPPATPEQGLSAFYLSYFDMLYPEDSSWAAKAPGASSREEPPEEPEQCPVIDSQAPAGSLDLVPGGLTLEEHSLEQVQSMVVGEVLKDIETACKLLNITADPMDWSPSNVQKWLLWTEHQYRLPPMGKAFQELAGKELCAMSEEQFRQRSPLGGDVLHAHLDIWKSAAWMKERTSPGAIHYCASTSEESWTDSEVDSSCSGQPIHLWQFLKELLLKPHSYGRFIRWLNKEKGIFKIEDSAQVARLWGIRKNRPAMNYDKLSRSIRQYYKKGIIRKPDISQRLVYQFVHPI
# In short: as §1
# [15] = biological target: T10, ETV7 (Homo sapiens, UniProt Q9Y603 1-341); details: protein: recombinant; tags: N-terminal GST; dsDNA, one strand shown
# T10 sequence: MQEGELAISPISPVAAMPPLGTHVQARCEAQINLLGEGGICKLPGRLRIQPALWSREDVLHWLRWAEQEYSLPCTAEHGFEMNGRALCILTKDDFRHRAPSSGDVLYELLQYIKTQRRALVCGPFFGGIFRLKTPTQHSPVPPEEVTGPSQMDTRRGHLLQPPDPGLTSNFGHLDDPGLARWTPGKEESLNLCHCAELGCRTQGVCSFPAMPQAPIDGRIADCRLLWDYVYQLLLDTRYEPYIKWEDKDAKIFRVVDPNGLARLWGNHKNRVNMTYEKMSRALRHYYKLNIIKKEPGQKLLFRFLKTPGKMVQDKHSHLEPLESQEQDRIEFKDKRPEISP
# In short: as §1
# [16] = biological target: T11, ELF5 (Homo sapiens, UniProt Q9UKW6-2 1-255); details: protein: recombinant; tags: N-terminal GST; dsDNA, one strand shown
# T11 sequence: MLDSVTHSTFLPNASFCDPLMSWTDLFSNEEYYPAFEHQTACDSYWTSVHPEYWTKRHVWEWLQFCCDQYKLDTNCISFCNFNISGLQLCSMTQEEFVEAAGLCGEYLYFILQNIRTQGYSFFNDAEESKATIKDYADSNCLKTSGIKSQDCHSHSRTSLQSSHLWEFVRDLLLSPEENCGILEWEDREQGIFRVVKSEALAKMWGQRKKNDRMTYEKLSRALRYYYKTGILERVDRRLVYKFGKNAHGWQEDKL
# In short: as §1
# [17] = biological target: T12, ETV3 (Homo sapiens, UniProt P41162-2 1-143); details: protein: recombinant; tags: N-terminal GST; dsDNA, one strand shown
# T12 sequence: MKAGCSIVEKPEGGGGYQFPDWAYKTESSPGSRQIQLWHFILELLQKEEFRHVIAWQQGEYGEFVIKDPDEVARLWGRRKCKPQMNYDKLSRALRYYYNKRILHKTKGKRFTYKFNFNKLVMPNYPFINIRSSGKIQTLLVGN
# In short: as §1
# [18] = biological target: ETV6 (Homo sapiens, UniProt P41212 1-452); details: protein: recombinant; tags: N-terminal GST; dsDNA, one strand shown
# ETV6, sequence (P41212 whole entry): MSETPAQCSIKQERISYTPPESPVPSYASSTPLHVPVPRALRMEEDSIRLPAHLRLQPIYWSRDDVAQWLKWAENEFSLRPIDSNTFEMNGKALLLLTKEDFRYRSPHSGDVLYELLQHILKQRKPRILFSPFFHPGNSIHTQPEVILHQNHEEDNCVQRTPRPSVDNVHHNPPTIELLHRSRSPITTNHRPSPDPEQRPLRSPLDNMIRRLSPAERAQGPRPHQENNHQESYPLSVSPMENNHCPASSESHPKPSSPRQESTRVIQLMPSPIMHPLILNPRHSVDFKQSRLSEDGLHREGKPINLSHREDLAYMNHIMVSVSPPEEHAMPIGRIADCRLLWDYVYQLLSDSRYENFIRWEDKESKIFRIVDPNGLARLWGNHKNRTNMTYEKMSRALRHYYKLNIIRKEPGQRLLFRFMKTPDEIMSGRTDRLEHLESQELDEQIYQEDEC
# In short: as §1
sequence,measurement,setting,value
CCAATT,binding signal,[1],"1.23 fold enrichment (6-mer frequency, TF over GST control)"
same,binding signal,[2],"1.26 fold enrichment (6-mer frequency, TF over GST control)"
same,binding signal,[3],"1.09 fold enrichment (6-mer frequency, TF over GST control)"
same,binding signal,[4],"1.31 fold enrichment (6-mer frequency, TF over GST control)"
same,binding signal,[5],"1.32 fold enrichment (6-mer frequency, TF over GST control)"
same,binding signal,[6],"1.09 fold enrichment (6-mer frequency, TF over GST control)"
same,binding signal,[7],"1.27 fold enrichment (6-mer frequency, TF over GST control)"
same,binding signal,[8],"1.39 fold enrichment (6-mer frequency, TF over GST control)"
same,binding signal,[9],"1.05 fold enrichment (6-mer frequency, TF over GST control)"
same,binding signal,[10],"1.26 fold enrichment (6-mer frequency, TF over GST control)"
same,binding signal,[11],"1.23 fold enrichment (6-mer frequency, TF over GST control)"
same,binding signal,[12],"1.24 fold enrichment (6-mer frequency, TF over GST control)"
same,binding signal,[13],"1.25 fold enrichment (6-mer frequency, TF over GST control)"
same,binding signal,[14],"1.19 fold enrichment (6-mer frequency, TF over GST control)"
same,binding signal,[15],"1.21 fold enrichment (6-mer frequency, TF over GST control)"
same,binding signal,[16],"1.14 fold enrichment (6-mer frequency, TF over GST control)"
same,binding signal,[17],"1.23 fold enrichment (6-mer frequency, TF over GST control)"
same,binding signal,[18],"1.24 fold enrichment (6-mer frequency, TF over GST control)"
